Measurements: PubChem BioAssay (NCI)
About 83,000 compounds went through this panel and 20% of them were active in at least one assay; those are over-represented in the sample as a whole.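 Compound tested at a single concentration for 48 hours in 96-well plates; a percent growth value below 10 was scored as active.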 Values without a mark were called inactive. The source made the active and inactive calls.

These compounds were tested on HL-60(TB) leukemia (assay: NCI-60 one-dose screen, 48 h (100 = growth as untreated, 0 = no growth, -100 = all killed)). Conditions: 10 µM unless noted.

SMILES	growth
COc1ccc(C(=O)c2cc(OC)c(OC)c(OC)c2)cc1/C=C/C(=O)c1ccc(F)cc1	93.2%
Cc1cc(=O)n(C(=S)Nc2ccc(Cl)cc2)c2cc(O)ccc12	111%
CN(C)CCn1c2ccc(Br)cc2c2nc3ccccc3nc21	26.2%
CN1CCN(CC(=O)Nc2ccc3ncnc(Nc4ccc(Oc5cccc(C(F)(F)F)c5)c(Cl)c4)c3c2)CC1	-35.7% (active)
O=C1Nc2ccccc2/C1=C/c1nc2ccccc2c(=O)[nH]1	102%
NS(=O)(=O)Oc1ccc(NC(=O)C23CC4CC(CC(C4)C2)C3)cc1Cl	100%
CC1CCCC(CC(N)=O)CC1 (stereo not given)	90.5%
CCCCCCCCCCCCC1CCC/C=C\CCC(=O)O1 (stereo not given)	88.6%
O=S(=O)(Nc1ccc(Cl)c(Cl)c1)c1ccc(-c2cnc(C3CC3)o2)cc1	18.6%
C=CCS(C)(=O)=O	104%
COc1ccccc1Cn1cc2c(c1-c1ccccc1)CCc1cnoc1-2	19.4%
CNC1=C([N+](=O)[O-])C(c2ccccc2O)C(C#N)=C(c2cccs2)O1 (stereo not given)	75.1%
CCC(C)(C)c1cc(O)c(C(C)(C)CC)cc1O	-9.67% (active)
c1c[nH]c(CNC2CCCCC2)c1	263%
CCOC(=O)c1nc2c3ccccc3cnn2c1C(=O)c1ccc(OC)cc1	102%
CSc1nc(-c2cccs2)c2c(N)[nH]nc2n1	85.3%
O=C1C=CC(=CC=C2C=CN(CCCCCCCCCCCO)C=C2)C=C1	4.05% (active)
Nc1nc(SCc2cccc([N+](=O)[O-])c2)c2[nH]cnc2n1	94.9%
Cc1cc(C)c(C(=O)c2cccs2)c(C)c1	98.3%
Oc1[nH]c2ccccc2c1/C=c1/cc2c(c(-c3ccc(C(F)(F)F)cc3)n1)=Nc1ccccc1-2	19.2%

SMILES	growth
Cn1cc(-c2cc3ncnc(Nc4ccc(CC(=O)Nc5cc(C(C)(C)C)nn5C)cc4)c3s2)cn1	63.4%
Cc1cc(NCCCCNc2ccnc3cc(Cl)ccc23)nc(Nc2ccc(C(=O)N3CCCC3)cc2)n1	14.7%
C#C[C@]1(O)CC[C@H]2[C@@H]3CC[C@H]4CC(F)(F)CC[C@]4(C)[C@H]3CC[C@@]21C	107%
N#Cc1c(-c2ccccc2)cc(-c2ccccc2)n(CC(=O)O)c1=O	23.6%
OCCn1cc(-c2nc(-c3c[nH]c4ncccc34)cs2)c2ccccc21	79.1%
CC(=O)Nc1cccc(-n2c(=O)n(C3CC3)c(=O)c3c(Nc4ccc(I)cc4F)n(C)c(=O)c(C)c32)c1	27.1%
Nc1ccc(S(=O)(=O)O)c2cc(S(=O)(=O)O)cc(O)c12	99.2%
O=C(Nc1ccc(Cl)cc1)c1cc2c(cc1O)[nH]c1ccccc12	-24.5% (active)
COC(=O)c1cncc(C(=O)Nc2ccc(-n3cnc4ccccc43)cc2)c1	93.7%
C=C1c2c(C)nn(-c3ccc(N)cc3)c2N(C)C23CC1C1(C)c4c(C)nn(-c5ccc(N)cc5)c4N(C)C(C)(CC12)C3 (stereo not given)	55.7%
COc1cc(OC)c(C(=O)/C=C/c2cccc(OC(C)=O)c2)cc1CC=C(C)C	8.14% (active)
COc1ccc(-c2n[nH]nc2-c2cc(OC)c3c(c2)OCO3)cc1	-38.2% (active)
CC/C(=N/NC(N)=O)c1ccccc1	101%
C#Cc1cccc(NC(=O)C2CCCN(C(=O)CCl)C2)c1 (stereo not given)	34% [8.25 µM]
Oc1ccccc1-c1nnc(Cn2c(Cc3cccc4ccccc34)nc3ccccc32)o1	96%
COc1ccc2cc(-c3cnc4nonc4n3)ccc2c1	-12% (active)
Cc1ccc(N)cc1[N+](=O)[O-]	96.5%
COc1ccc(-c2cc(-c3ccccc3)nc(N3CCN(CCNc4ccnc5cc(Cl)ccc45)CC3)n2)cc1	-39.8% (active)
CC(=O)OC[C@H]1OC(Sc2sc(C(=O)c3ccc(C)cc3)c(N)c2-c2nc3ccccc3s2)[C@H](OC(C)=O)[C@@H](OC(C)=O)[C@@H]1OC(C)=O (stereo not given in full)	80%
CC(=O)O[C@@H]1C[C@]2(C)[C@H]3[C@H](O)C[C@@H]4C5=CC(C)(C)CC[C@]5(C)CC[C@@]4(C)[C@]3(C)CC[C@H]2C(C)(C)[C@H]1O	120%
